Data reported in PubChem BioAssay AID504710 (Sanford-Burnham Center for Chemical Genomics, 2011).
A number with no mark means an inactive call. Active and inactive are the calls of the source.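 The calls were made as follows: active = inhibition reaching about 16% in any single replicate (limit read from the data); inactive = the rest.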

Molecular target: Hexokinase HKDC1 (Homo sapiens) (UniProt Q2TB90)
Experiment: compounds lowering human HKDC1 activity – biochemical, single concentration, confirmation (AID 504710)
Conditions: recombinant HKDC1, G6PDH/diaphorase/resazurin fluorescence; at 20 µM; active compounds read high

Chain of Hexokinase HKDC1 (Homo sapiens) (Q2TB90 whole entry, looked up): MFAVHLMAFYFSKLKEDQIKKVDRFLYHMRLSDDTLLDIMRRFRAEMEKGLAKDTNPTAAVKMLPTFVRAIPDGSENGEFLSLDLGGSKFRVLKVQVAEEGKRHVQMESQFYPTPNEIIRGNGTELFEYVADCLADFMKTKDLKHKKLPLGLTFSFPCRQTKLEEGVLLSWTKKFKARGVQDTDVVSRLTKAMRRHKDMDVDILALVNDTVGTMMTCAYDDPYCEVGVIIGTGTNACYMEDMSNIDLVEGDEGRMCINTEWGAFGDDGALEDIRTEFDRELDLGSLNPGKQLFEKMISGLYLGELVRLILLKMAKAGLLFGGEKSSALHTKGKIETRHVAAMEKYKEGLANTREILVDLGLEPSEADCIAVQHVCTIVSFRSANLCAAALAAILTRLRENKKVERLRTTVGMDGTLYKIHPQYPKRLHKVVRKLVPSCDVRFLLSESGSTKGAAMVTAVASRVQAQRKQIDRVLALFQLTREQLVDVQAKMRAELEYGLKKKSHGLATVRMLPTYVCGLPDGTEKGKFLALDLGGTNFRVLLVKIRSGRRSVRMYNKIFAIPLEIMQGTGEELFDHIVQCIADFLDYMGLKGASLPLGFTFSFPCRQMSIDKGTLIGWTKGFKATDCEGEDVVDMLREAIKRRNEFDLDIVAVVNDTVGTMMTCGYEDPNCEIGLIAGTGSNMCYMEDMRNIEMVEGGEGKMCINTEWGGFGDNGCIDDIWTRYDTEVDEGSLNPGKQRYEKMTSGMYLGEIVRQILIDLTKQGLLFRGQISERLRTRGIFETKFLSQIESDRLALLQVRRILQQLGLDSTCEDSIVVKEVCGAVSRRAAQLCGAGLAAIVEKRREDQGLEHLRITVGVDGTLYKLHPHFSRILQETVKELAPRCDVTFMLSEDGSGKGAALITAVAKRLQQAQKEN

| Compound | inhibition |
| --- | --- |
| Cc1oc2c(c1C(=O)c1ccccc1)C(=O)C(=O)c1ccccc1-2 | 51.8% (active) |
| CCCCN(CCCC)C(=S)N/N=C/c1c(C)[nH]n(-c2ccccc2)c1=O | -65% |
| CCCc1nc2oc3c(NCCOCCO)ncnc3c2c2c1COC(C)(C)C2 | 41.7% (active) |
| CN1c2ccc(C=O)c3c(C=O)ccc(c23)N(C)C1(C)C | 61.2% (active) |
| COc1ccc(N=C2NN=C(c3ccc4c(c3)OCCO4)CS2)cc1 | -33.1% |
| CCCCNC(=O)c1sc(=S)n2c1[nH]c(=O)c1ccc(C(=O)NCCc3ccc(OC)c(OC)c3)cc12 | 49.8% (active) |
| O=C(O)c1cc(O)c2c(c1)[C@@H]([C@H]1c3cc(C(=O)O)cc(O)c3C(=O)c3c(O[C@@H]4O[C@H](CO)[C@@H](O)[C@H](O)[C@H]4O)cccc31)c1cccc(OC3O[C@H](CO)[C@@H](O)[C@H](O)[C@H]3O)c1C2=O (some centres undefined) | 50.9% (active) |
| O=C(c1ccccc1)c1n[nH]c(-c2ccccc2)cc1=O | 16.3% (active) |
| O=c1c2ccccc2nc2n1CCC2 | 67.1% (active) |
| O=C1C(N2CCOCC2)=C(n2nnc3ccccc32)C(=O)c2ccccc21 | 54.8% (active) |
| CC(=NNC(=S)N1CCCCC1)c1cccc(C)n1 | -39.6% |
| Cc1ccc2oc(=O)c3cnn(CC(=O)N4CCCCCC4)c3c2c1 | -63.5% |
| COc1cc(SC#N)ccc1N=Cc1c(C)[nH]n(-c2ccc(Cl)cc2)c1=O | -38.2% |
| COc1ccccc1C1=NNC(=Nc2cccc(S(=O)(=O)N(C)C)c2)SC1 | -177% |
